# Measured values taken from PMC7862700, “An all-to-all approach to the identification of sequence-specific readers for epigenetic DNA modifications on cytosine”.
# Key:
# Experiment in all cases: DAPPL (digital affinity profiling via proximity ligation, sequencing); 10 mM Tris-HCl pH 7.5, 50 mM NaCl, 1 mM DTT, 4% glycerol, room temperature, 30 min; GST-TFs on glutathione beads, 16-mer random dsDNA library, 0.1% formaldehyde crosslink after washing; high values mean tight binding
# FEV = biological target: T1, FEV (Homo sapiens, UniProt Q99581 1-238); details: protein: recombinant; tags: N-terminal GST; dsDNA, one strand shown
# T1 sequence: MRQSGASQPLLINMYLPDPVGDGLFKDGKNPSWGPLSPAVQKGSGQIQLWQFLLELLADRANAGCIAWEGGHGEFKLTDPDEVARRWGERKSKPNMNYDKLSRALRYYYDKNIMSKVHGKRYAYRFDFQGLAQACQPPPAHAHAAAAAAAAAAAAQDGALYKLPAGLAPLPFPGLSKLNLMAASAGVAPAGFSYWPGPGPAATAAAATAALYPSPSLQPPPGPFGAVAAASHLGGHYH
# Outline: (§1)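 In yeast, human transcription factors were expressed with a GST fusion, then pulled down on glutathione beads and given DNA barcodes. Pooled with a tag-only sample, they were exposed to 200 nmole of a 16-mer random double-stranded DNA library (Tris/NaCl/DTT/glycerol buffer, room temperature, 30 min), washed, crosslinked with 0.1% formaldehyde, proximity-ligated using BsaI/T4 ligase for 1 h at 37 °C, PCR-amplified and read on an Illumina NextSeq500. Each hexamer's frequency of reads for a factor, divided by the matching frequency for the tag-only sample, gives the binding signal.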
# ETV5 = ETV5 (Homo sapiens, UniProt P41161 1-510); details: protein: recombinant; tags: N-terminal GST; dsDNA, one strand shown
# Outline: as §1
# HSF1 = HSF1 (Homo sapiens, UniProt Q00613 1-529); details: protein: recombinant; tags: N-terminal GST; chain copies: 3; dsDNA, one strand shown
# Outline: as §1
# SPIC = biological target: T2, SPIC (Homo sapiens, UniProt Q8N5J4 1-248); details: protein: recombinant; tags: N-terminal GST; dsDNA, one strand shown
# T2 sequence: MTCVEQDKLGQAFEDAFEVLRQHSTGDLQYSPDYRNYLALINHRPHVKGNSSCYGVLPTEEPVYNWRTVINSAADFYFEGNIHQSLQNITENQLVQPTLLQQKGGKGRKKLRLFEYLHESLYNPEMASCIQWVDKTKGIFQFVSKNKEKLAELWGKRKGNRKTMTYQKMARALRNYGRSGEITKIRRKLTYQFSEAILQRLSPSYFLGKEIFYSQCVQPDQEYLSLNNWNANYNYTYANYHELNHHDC
# Outline: as §1
# ELF4 = ELF4 (Homo sapiens, UniProt Q99607 1-663); details: protein: recombinant; tags: N-terminal GST; dsDNA, one strand shown
# Outline: as §1
# ELK4 = biological target: T3, ELK4 (Homo sapiens, UniProt P28324-2 1-405); details: protein: recombinant; tags: N-terminal GST; dsDNA, one strand shown
# T3 sequence: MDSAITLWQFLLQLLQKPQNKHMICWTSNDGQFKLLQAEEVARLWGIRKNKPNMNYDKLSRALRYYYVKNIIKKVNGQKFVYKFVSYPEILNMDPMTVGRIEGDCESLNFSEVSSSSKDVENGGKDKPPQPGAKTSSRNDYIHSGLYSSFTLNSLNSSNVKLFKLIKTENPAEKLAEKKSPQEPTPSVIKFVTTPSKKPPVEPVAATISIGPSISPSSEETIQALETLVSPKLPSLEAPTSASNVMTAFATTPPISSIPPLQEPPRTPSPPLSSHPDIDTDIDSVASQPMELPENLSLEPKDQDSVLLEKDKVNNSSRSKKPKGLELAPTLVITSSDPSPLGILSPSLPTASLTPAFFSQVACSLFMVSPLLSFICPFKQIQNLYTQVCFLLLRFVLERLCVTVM
# Outline: as §1
# ETV2 = biological target: T4, ETV2 (Homo sapiens, UniProt O00321 1-342); details: protein: recombinant; tags: N-terminal GST; dsDNA, one strand shown
# T4 sequence: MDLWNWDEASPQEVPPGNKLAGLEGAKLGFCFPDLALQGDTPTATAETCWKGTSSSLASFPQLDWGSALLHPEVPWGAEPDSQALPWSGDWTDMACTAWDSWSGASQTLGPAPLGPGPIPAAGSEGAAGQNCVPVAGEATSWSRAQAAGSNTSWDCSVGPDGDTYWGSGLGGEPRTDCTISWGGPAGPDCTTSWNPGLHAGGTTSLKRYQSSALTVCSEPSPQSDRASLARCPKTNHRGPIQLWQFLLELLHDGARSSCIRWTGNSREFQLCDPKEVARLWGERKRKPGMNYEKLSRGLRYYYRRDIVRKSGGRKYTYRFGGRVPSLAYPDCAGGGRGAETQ
# Outline: as §1
# ELF3 = biological target: T5, ELF3 (Homo sapiens, UniProt P78545 1-371); details: protein: recombinant; tags: N-terminal GST; dsDNA, one strand shown
# T5 sequence: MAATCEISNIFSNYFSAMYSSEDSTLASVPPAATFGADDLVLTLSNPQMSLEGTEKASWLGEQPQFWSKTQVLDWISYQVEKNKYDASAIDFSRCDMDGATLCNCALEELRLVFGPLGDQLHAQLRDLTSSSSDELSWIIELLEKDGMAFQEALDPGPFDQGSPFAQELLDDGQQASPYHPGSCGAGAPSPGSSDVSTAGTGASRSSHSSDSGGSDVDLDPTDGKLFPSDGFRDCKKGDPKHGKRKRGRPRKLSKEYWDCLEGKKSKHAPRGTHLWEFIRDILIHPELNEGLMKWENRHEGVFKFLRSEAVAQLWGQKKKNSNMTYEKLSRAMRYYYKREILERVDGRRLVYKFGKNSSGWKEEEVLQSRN
# Outline: as §1
# CRX = CRX (Homo sapiens, UniProt O43186 1-299); details: protein: recombinant; tags: N-terminal GST; dsDNA, one strand shown
# Outline: as §1
# ETV1 = ETV1 (Homo sapiens, UniProt P50549 1-477); details: protein: recombinant; tags: N-terminal GST; dsDNA, one strand shown
# Outline: as §1
# ERF = biological target: T6, ERF (Homo sapiens, UniProt P50548 1-548); details: protein: recombinant; tags: N-terminal GST; dsDNA, one strand shown
# T6 sequence: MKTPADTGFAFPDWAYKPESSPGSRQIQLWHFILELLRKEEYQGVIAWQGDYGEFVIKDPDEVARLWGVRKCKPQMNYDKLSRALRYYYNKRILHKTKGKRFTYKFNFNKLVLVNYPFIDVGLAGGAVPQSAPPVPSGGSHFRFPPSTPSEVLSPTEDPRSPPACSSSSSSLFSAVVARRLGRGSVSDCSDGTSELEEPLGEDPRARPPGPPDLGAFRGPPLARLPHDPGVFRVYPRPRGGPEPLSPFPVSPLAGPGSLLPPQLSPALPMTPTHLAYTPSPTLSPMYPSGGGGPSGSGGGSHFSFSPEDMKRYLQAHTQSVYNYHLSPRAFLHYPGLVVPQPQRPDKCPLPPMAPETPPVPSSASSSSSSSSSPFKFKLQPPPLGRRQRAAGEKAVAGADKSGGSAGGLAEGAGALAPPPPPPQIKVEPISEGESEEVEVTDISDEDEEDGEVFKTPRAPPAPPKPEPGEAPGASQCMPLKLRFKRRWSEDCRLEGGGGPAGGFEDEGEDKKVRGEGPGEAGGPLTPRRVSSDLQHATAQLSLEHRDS
# Outline: as §1
# ETV3L = biological target: T7, ETV3L (Homo sapiens, UniProt Q6ZN32 1-361); details: protein: recombinant; tags: N-terminal GST; dsDNA, one strand shown
# T7 sequence: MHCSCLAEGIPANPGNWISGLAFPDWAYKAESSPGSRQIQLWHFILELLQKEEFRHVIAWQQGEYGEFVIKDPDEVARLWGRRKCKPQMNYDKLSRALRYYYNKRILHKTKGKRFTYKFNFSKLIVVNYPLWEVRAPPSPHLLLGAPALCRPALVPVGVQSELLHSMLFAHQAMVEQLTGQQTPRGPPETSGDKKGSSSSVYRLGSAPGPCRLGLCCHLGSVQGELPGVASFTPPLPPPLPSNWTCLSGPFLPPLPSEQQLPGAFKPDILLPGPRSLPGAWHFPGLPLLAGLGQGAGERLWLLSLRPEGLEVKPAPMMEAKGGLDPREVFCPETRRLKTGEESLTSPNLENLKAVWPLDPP
# Outline: as §1
# ETS2 = biological target: T8, ETS2 (Homo sapiens, UniProt P15036 1-469); details: protein: recombinant; tags: N-terminal GST; dsDNA, one strand shown
# T8 sequence: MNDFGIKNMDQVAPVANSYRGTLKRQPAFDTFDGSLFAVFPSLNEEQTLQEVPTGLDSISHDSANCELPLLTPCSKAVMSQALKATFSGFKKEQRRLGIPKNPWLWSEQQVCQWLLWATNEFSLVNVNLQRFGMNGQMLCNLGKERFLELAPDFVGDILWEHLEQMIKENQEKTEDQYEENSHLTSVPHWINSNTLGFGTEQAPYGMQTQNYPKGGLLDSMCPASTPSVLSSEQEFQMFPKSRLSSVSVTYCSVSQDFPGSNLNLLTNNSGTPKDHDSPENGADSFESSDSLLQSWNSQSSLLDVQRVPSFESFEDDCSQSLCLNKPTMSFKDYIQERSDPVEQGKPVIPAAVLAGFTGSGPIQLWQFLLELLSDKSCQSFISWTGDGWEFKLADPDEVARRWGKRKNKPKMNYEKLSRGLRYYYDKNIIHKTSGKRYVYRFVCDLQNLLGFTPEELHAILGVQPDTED
# Outline: as §1
# SPDEF = biological target: T9, SPDEF (Homo sapiens, UniProt O95238 1-335); details: protein: recombinant; tags: N-terminal GST; dsDNA, one strand shown
# T9 sequence: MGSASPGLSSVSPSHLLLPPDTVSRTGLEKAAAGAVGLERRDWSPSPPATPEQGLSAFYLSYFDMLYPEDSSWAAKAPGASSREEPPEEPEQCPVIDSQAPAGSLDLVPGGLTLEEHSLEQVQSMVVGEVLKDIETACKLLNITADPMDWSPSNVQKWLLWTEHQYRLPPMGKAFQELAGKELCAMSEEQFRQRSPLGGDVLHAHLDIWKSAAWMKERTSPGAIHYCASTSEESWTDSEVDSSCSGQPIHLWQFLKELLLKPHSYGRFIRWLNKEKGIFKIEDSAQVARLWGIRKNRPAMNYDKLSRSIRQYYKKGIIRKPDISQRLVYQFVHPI
# Outline: as §1
# ETV7 = biological target: T10, ETV7 (Homo sapiens, UniProt Q9Y603 1-341); details: protein: recombinant; tags: N-terminal GST; dsDNA, one strand shown
# T10 sequence: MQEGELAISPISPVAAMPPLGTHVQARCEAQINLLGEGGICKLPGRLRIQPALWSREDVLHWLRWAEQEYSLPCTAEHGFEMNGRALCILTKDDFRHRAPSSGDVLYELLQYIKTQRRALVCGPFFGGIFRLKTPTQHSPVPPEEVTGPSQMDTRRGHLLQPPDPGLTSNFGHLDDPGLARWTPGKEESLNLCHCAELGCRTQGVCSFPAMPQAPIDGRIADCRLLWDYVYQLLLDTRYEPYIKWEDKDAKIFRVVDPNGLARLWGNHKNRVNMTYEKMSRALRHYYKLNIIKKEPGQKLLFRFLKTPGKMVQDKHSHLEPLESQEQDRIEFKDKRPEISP
# Outline: as §1
# ELF5 = biological target: T11, ELF5 (Homo sapiens, UniProt Q9UKW6-2 1-255); details: protein: recombinant; tags: N-terminal GST; dsDNA, one strand shown
# T11 sequence: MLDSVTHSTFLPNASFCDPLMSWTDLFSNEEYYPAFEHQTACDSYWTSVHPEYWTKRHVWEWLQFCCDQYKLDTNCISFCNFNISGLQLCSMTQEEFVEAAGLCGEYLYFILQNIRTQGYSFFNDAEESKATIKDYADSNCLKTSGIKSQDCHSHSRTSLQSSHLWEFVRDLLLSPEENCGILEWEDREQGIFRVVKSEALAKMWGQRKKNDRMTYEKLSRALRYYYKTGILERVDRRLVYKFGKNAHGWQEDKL
# Outline: as §1
# ETV3 = biological target: T12, ETV3 (Homo sapiens, UniProt P41162-2 1-143); details: protein: recombinant; tags: N-terminal GST; dsDNA, one strand shown
# T12 sequence: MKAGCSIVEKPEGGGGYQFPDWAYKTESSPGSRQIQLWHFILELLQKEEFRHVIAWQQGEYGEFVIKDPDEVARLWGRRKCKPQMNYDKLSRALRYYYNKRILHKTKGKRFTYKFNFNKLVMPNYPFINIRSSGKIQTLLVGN
# Outline: as §1
# ETV6 = ETV6 (Homo sapiens, UniProt P41212 1-452); details: protein: recombinant; tags: N-terminal GST; dsDNA, one strand shown
# Outline: as §1
# Chain of CRX (O43186 whole entry): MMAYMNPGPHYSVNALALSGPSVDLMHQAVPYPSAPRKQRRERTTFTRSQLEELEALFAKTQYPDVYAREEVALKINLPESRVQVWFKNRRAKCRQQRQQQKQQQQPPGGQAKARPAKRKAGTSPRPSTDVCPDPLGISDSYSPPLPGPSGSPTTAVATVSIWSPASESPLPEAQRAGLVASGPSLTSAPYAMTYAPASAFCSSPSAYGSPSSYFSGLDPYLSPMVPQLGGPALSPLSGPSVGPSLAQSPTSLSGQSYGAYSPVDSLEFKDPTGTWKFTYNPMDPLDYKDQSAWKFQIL
# Chain of ELF4 (Q99607 whole entry): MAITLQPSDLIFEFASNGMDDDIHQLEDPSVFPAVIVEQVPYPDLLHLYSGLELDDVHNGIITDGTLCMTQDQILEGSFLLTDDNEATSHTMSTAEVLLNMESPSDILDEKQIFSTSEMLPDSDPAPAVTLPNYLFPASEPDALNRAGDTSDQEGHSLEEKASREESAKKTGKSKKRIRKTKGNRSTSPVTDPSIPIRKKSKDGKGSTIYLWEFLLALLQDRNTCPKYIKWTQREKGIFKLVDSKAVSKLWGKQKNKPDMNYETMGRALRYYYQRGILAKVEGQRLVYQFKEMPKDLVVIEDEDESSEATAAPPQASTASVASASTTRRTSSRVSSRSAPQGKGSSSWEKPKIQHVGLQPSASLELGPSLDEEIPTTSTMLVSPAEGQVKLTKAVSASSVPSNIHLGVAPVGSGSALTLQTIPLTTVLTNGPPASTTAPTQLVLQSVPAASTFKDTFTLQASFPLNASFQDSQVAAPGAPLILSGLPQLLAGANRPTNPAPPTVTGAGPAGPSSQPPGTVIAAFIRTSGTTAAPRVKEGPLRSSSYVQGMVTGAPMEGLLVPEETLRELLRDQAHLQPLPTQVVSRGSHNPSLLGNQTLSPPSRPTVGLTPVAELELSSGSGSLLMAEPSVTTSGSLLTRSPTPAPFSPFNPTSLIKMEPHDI
# Chain of ETV1 (P50549 whole entry): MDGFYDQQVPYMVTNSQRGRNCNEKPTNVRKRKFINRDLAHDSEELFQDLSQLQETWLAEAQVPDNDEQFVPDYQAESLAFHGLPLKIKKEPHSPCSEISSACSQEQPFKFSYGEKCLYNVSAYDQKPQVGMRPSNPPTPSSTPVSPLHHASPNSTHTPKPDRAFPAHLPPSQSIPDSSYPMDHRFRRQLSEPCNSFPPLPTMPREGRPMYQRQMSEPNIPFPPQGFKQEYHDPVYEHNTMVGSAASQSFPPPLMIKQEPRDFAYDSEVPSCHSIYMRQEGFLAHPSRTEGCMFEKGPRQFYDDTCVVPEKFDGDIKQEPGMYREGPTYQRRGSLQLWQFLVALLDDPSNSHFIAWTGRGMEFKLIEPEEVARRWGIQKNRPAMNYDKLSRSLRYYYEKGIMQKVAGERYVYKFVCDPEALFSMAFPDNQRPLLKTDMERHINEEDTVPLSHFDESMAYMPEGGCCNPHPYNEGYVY
# Chain of ETV5 (P41161 whole entry): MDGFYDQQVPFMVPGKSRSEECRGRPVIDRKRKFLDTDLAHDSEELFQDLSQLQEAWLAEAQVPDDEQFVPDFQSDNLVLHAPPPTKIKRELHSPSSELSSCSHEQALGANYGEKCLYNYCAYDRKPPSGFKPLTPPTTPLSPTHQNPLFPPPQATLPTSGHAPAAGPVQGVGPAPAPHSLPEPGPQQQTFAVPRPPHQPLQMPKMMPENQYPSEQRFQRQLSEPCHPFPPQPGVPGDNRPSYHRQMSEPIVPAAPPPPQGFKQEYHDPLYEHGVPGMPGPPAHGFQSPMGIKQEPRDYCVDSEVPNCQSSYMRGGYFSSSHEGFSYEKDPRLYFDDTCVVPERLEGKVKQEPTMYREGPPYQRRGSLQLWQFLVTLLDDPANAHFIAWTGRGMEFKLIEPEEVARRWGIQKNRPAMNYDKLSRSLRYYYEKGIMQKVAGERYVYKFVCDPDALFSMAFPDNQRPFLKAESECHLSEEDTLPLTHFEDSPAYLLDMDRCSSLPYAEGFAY
# Chain of ETV6 (P41212 whole entry): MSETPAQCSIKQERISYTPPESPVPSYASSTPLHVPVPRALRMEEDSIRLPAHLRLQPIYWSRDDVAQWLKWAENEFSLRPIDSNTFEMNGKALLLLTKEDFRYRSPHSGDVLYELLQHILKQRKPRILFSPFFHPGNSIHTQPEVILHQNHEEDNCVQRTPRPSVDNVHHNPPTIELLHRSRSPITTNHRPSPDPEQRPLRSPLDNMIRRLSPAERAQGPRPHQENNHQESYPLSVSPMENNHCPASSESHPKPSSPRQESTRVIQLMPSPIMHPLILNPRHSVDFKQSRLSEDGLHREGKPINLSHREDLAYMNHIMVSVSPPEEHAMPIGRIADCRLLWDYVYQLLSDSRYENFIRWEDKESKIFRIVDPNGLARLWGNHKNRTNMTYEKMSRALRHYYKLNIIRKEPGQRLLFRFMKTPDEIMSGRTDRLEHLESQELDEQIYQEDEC
# Chain of HSF1 (Q00613 whole entry): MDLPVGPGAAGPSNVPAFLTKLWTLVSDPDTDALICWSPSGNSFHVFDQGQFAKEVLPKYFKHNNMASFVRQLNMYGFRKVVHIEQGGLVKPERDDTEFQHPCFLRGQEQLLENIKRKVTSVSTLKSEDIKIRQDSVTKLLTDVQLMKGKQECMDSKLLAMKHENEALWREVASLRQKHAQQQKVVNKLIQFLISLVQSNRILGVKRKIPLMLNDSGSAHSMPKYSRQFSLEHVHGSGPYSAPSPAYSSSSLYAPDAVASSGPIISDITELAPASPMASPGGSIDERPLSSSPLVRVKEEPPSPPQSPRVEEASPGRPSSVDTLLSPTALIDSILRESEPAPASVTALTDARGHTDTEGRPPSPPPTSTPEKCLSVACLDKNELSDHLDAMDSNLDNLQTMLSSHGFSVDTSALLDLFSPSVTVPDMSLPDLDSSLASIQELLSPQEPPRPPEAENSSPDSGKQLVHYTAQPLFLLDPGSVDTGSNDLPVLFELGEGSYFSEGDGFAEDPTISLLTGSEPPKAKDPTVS
sequence,measurement,setting,value
TTCGGT,binding signal,FEV,"1.16 fold enrichment (6-mer frequency, TF over GST control)"
same,binding signal,ETV5,"1.23 fold enrichment (6-mer frequency, TF over GST control)"
same,binding signal,HSF1,"1.22 fold enrichment (6-mer frequency, TF over GST control)"
same,binding signal,SPIC,"1.34 fold enrichment (6-mer frequency, TF over GST control)"
same,binding signal,ELF4,"1.17 fold enrichment (6-mer frequency, TF over GST control)"
same,binding signal,ELK4,"1.21 fold enrichment (6-mer frequency, TF over GST control)"
same,binding signal,ETV2,"1.13 fold enrichment (6-mer frequency, TF over GST control)"
same,binding signal,ELF3,"1.04 fold enrichment (6-mer frequency, TF over GST control)"
same,binding signal,CRX,"1 fold enrichment (6-mer frequency, TF over GST control)"
same,binding signal,ETV1,"1.23 fold enrichment (6-mer frequency, TF over GST control)"
same,binding signal,ERF,"1.18 fold enrichment (6-mer frequency, TF over GST control)"
same,binding signal,ETV3L,"1.11 fold enrichment (6-mer frequency, TF over GST control)"
same,binding signal,ETS2,"1.16 fold enrichment (6-mer frequency, TF over GST control)"
same,binding signal,SPDEF,"1.13 fold enrichment (6-mer frequency, TF over GST control)"
same,binding signal,ETV7,"1.15 fold enrichment (6-mer frequency, TF over GST control)"
same,binding signal,ELF5,"1.06 fold enrichment (6-mer frequency, TF over GST control)"
same,binding signal,ETV3,"1.07 fold enrichment (6-mer frequency, TF over GST control)"
same,binding signal,ETV6,"1.22 fold enrichment (6-mer frequency, TF over GST control)"
